Results reported in the supplement of paper PMC6411743.
± gives the standard deviation of the averaged measurements. The full data set covers some 5,400 targets. This sample favours those with the largest changes.

Compound: Nc1nc2c(ncn2[C@@H]2O[C@H](COP(=O)(O)OP(=O)(O)OP(=O)(O)O)[C@@H](O)[C@H]2O)c(=O)[nH]1 [guanosine triphosphate]
Assay: NP40-soluble protein abundance relative to vehicle (solubility fold change) (ratio); higher = more soluble protein in presence of GTP
Summary of the method: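 Crude Jurkat lysate, prepared by Dounce homogenisation, was exposed to eight concentrations from 0.1 to 10 mM for 10 min at room temperature and then 3 min at 37 °C. Solubilisation used 0.8% NP40 with benzonase for 60 min at 4 °C, followed by ultracentrifugation and TMT labelling of the supernatant for LC-MS/MS. After vsn normalisation of intensities, each value is the fold change against the detergent-processed vehicle within each replicate, across three independent experiments.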

Chain of UniProt Q9Y512 (Q9Y512 whole entry): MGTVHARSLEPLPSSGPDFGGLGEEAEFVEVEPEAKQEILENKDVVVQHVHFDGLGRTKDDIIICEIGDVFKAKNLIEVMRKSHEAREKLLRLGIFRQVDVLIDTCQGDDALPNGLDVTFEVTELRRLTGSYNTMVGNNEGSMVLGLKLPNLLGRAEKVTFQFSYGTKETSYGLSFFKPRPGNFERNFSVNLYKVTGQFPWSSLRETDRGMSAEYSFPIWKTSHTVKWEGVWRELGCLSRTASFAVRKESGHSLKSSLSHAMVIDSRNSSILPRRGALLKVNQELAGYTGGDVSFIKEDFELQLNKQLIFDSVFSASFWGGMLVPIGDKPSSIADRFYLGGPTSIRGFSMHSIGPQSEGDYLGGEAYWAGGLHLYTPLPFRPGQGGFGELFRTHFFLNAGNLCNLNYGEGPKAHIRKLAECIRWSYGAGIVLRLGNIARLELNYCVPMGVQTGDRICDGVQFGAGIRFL
Chain of UniProt Q93052 (Q93052 whole entry, one chain of several): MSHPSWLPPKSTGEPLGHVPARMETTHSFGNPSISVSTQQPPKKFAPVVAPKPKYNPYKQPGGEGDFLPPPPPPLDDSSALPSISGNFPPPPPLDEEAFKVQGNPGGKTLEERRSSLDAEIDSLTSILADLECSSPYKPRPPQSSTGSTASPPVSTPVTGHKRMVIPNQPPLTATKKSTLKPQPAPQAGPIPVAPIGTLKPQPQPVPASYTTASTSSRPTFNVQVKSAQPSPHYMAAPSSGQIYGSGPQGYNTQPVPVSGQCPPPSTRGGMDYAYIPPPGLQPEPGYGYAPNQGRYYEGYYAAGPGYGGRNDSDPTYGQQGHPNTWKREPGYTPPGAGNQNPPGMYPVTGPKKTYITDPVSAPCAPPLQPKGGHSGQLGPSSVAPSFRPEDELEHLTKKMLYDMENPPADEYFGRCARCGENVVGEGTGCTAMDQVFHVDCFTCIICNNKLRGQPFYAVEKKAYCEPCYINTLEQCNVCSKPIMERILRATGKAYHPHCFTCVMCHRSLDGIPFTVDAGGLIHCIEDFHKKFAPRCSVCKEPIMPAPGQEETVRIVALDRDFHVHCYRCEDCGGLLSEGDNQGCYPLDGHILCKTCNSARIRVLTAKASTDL
Chain of UniProt Q9Y383 (Q9Y383 whole entry): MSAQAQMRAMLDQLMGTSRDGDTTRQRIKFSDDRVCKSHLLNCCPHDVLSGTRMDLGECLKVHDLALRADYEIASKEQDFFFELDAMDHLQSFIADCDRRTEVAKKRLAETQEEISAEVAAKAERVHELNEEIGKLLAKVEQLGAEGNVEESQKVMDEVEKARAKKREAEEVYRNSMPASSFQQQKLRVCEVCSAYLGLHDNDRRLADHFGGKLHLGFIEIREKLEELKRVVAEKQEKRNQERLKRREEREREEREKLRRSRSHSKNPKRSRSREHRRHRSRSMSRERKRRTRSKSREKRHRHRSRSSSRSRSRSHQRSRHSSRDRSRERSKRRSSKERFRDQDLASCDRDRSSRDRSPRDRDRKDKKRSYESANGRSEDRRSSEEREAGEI
Chain of UniProt Q96LT9 (Q96LT9 whole entry): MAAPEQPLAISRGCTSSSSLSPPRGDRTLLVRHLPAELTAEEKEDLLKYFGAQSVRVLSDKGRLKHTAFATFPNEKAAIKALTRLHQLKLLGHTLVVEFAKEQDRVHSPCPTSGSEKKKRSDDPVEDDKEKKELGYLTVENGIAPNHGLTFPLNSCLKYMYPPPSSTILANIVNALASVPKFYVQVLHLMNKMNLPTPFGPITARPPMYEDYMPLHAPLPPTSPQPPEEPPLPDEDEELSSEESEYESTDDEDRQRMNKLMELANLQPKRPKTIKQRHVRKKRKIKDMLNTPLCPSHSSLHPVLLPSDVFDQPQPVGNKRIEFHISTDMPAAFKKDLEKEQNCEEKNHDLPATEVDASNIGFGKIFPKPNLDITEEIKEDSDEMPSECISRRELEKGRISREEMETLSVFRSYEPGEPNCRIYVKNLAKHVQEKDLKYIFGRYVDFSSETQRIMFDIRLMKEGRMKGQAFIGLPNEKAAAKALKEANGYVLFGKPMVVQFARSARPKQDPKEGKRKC
Chain of UniProt Q969P0 (Q969P0 whole entry): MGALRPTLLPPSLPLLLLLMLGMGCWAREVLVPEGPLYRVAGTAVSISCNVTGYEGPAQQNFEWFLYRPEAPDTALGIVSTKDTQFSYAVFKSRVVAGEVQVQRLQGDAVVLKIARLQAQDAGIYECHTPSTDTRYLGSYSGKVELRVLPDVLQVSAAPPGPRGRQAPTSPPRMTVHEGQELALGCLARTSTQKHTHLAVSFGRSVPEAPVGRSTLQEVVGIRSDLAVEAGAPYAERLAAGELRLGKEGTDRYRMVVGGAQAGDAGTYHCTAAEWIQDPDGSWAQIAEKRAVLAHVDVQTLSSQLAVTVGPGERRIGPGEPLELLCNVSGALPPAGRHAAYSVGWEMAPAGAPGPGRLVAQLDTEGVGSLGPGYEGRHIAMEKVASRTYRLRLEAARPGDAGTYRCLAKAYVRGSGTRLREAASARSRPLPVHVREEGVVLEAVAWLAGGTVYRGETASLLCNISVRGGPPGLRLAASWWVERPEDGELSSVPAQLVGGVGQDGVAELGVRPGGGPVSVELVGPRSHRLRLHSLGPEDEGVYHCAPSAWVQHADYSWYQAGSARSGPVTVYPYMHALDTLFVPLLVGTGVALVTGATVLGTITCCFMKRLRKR
Chain of UniProt Q92828 (Q92828 whole entry): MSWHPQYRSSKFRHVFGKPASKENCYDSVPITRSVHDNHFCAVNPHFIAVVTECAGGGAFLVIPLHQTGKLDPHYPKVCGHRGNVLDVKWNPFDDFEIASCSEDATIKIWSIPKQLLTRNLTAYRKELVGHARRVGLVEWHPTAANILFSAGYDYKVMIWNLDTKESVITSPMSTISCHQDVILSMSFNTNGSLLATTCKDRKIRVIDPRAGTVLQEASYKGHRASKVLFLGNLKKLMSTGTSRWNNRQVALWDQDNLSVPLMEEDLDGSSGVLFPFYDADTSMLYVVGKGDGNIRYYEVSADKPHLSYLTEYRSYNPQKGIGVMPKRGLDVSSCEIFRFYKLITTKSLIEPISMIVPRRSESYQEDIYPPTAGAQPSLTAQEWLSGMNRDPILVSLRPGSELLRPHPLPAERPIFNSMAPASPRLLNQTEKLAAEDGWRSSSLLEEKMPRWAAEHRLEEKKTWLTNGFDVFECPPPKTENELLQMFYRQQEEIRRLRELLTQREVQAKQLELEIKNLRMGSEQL
Chain of UniProt Q96FJ2 (Q96FJ2 whole entry): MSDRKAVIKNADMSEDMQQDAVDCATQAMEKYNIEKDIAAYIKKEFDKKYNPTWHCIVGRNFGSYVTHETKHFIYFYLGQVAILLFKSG
Chain of UniProt Q9Y3E2 (Q9Y3E2 whole entry): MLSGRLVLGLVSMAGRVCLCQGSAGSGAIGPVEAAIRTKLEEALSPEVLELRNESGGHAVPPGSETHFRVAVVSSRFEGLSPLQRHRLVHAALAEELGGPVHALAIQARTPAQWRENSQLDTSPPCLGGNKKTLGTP
Chain of UniProt Q9Y3L3 (Q9Y3L3 whole entry): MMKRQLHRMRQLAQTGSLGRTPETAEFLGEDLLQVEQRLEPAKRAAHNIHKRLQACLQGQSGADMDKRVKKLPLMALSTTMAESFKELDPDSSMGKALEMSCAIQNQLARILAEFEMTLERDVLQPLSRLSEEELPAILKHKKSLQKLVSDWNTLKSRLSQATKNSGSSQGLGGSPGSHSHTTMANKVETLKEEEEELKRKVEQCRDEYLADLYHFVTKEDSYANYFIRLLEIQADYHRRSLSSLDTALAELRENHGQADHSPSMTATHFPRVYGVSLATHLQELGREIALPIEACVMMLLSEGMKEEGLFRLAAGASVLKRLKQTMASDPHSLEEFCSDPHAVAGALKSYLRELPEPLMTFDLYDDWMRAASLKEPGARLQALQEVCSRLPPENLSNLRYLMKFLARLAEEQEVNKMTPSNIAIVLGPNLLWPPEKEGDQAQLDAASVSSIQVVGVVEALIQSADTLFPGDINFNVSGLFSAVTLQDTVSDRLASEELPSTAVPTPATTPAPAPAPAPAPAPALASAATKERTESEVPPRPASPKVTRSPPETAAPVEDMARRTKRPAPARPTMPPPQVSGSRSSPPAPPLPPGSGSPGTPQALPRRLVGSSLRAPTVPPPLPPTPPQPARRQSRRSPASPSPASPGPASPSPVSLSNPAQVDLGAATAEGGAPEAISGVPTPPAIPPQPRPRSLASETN
Chain of UniProt Q96PZ0 (Q96PZ0 whole entry): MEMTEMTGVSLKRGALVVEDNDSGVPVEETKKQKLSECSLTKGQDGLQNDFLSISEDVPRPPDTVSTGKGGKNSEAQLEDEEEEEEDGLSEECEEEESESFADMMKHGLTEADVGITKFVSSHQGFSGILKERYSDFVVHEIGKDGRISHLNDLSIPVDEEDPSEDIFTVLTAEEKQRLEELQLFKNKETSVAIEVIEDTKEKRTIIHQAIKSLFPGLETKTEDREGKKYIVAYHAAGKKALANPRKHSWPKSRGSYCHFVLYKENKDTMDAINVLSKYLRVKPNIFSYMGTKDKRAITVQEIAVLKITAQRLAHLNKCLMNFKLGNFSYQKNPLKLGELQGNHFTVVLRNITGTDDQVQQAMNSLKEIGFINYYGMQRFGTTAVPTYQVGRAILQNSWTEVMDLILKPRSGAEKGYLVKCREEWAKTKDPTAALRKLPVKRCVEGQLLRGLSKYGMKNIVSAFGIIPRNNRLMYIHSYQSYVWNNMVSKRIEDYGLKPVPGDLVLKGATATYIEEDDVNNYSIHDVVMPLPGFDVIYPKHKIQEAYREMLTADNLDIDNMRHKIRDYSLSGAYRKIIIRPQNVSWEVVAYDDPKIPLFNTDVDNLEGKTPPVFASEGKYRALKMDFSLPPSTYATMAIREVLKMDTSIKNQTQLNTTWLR
Chain of UniProt Q9NPD3 (Q9NPD3 whole entry): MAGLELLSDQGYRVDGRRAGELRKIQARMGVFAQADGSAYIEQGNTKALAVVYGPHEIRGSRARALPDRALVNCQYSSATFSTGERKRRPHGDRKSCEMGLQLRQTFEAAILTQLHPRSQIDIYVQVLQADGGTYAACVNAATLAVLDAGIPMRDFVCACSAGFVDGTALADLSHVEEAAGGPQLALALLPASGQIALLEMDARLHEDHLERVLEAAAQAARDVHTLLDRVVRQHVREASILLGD

Target	NP40-soluble protein abundance (concentration: 0.1mM)	NP40-soluble protein abundance (concentration: 0.5mM)	NP40-soluble protein abundance (concentration: 1mM)	NP40-soluble protein abundance (concentration: 2mM)	NP40-soluble protein abundance (concentration: 4mM)	NP40-soluble protein abundance (concentration: 6mM)	NP40-soluble protein abundance (concentration: 8mM)	NP40-soluble protein abundance (concentration: 10mM)
EXOSC4 (UniProt Q9NPD3)	1.07 ± 0.061	0.988 ± 0.057	0.996 ± 0.015	0.994 ± 0.11	1.12 ± 0.023	1.12 ± 0.095	1.11 ± 0.089	1.16 ± 0.054
DDX21 (UniProt Q9NR30)	1.11 ± 0.027	1.1 ± 0.048	1.18 ± 0.026	1.32 ± 0.019	1.56 ± 0.018	1.82 ± 0.028	2.13 ± 0.038	2.698 ± 0.024
LEMD3 (UniProt Q9Y2U8)	0.989 ± 0.049	1 ± 0.038	1.01 ± 0.037	1.01 ± 0.048	0.999 ± 0.036	0.985 ± 0.033	1.01 ± 0.049	0.985 ± 0.027
TESC (UniProt Q96BS2)	1.01 ± 0.035	0.983 ± 0.071	0.985 ± 0.095	0.968 ± 0.16	0.907 ± 0.074	0.932 ± 0.092	0.926 ± 0.073	0.915 ± 0.09
OCIAD1 (UniProt Q9NX40)	0.922 ± 0.025	0.9 ± 0.044	1.01 ± 0.016	0.982 ± 0.058	0.971 ± 0.072	0.956 ± 0.053	0.956 ± 0.034	0.974 ± 0.037
BOLA1 (UniProt Q9Y3E2)	0.909 ± 0.069	0.941 ± 0.075	0.943 ± 0.06	0.943 ± 0.028	0.908 ± 0.073	0.933 ± 0.059	0.903 ± 0.038	1.04 ± 0.055
UniProt Q9UKA9|Q9UKA9-4	1.04 ± 0.021	0.985 ± 0.025	1.01 ± 0.014	0.989 ± 0.045	0.947 ± 0.051	0.955 ± 0.036	0.963 ± 0.029	0.906 ± 0.027
UniProt Q9NY12|Q9NY12-2	1.04 ± 0.097	1.06 ± 0.12	1.17 ± 0.2	1.34 ± 0.15	1.51 ± 0.24	1.72 ± 0.19	1.9 ± 0.27	2.35 ± 0.49
UniProt Q96FJ2	0.875 ± 0.063	0.83 ± 0.033	1.07 ± 0.12	1.06 ± 0.081	1.18 ± 0.1	1.03 ± 0.11	1.05 ± 0.087	1.18 ± 0.17
SAMM50 (UniProt Q9Y512)	1.13 ± 0.15	1.18 ± 0.19	0.999 ± 0.1	1.13 ± 0.29	1.11 ± 0.19	1.1 ± 0.22	0.985 ± 0.098	0.949 ± 0.17
UniProt Q9Y2A7|Q9Y2A7-2	0.9505 ± 0.0043	1.002 ± 0.0081	0.972 ± 0.055	0.982 ± 0.015	0.991 ± 0.034	0.9641 ± 0.0054	1.02 ± 0.026	0.973 ± 0.011
CLIC4 (UniProt Q9Y696)	1 ± 0.088	0.929 ± 0.063	0.966 ± 0.1	0.88 ± 0.1	0.976 ± 0.13	0.909 ± 0.1	0.973 ± 0.12	0.866 ± 0.08
UniProt Q9Y3L3|Q9Y3L3-2	0.998 ± 0.025	1 ± 0.045	0.994 ± 0.018	0.988 ± 0.099	0.981 ± 0.04	0.991 ± 0.052	0.958 ± 0.019	1.01 ± 0.034
UniProt Q96LT9|Q96LT9-2	1.26 ± 0.038	1.16 ± 0.16	1.42 ± 0.12	1.49 ± 0.3	1.61 ± 0.28	1.6 ± 0.35	1.72 ± 0.51	1.8 ± 0.54
CORO2A (UniProt Q92828)	1.08 ± 0.12	1.09 ± 0.11	1.11 ± 0.049	1.19 ± 0.047	1.31 ± 0.056	1.42 ± 0.075	1.42 ± 0.1	1.42 ± 0.058
ATP6V1D (UniProt Q9Y5K8)	1.04 ± 0.016	1.06 ± 0.03	1.04 ± 0.03	1.06 ± 0.022	1.056 ± 0.0052	1.03 ± 0.05	1.02 ± 0.045	0.992 ± 0.018
UniProt Q93052|A0A087WZF1|C9JXK9	0.985 ± 0.047	0.946 ± 0.086	0.944 ± 0.072	0.906 ± 0.071	0.884 ± 0.063	0.896 ± 0.081	0.906 ± 0.083	0.901 ± 0.09
UniProt Q9Y6A4	1.09 ± 0.027	1.04 ± 0.076	0.962 ± 0.024	0.968 ± 0.1	1.01 ± 0.05	0.964 ± 0.087	1.01 ± 0.05	0.957 ± 0.11
UniProt Q9H8Y8|Q9H8Y8-3	0.893 ± 0.088	0.934 ± 0.09	0.911 ± 0.095	0.873 ± 0.087	0.836 ± 0.091	0.858 ± 0.059	0.884 ± 0.091	0.892 ± 0.12
UniProt Q9UKZ1	1.52 ± 0.81	1.19 ± 0.11	1.4 ± 0.41	2.81 ± 2.7	1.26 ± 0.14	1.24 ± 0.11	1.29 ± 0.15	1.36 ± 0.051
UniProt Q9Y2X0-2|Q9Y2X0-3|Q9Y2X0	1.09 ± 0.2	1.07 ± 0.21	1.04 ± 0.17	1.16 ± 0.28	1.08 ± 0.21	1.11 ± 0.16	1.12 ± 0.18	1.04 ± 0.19
LUC7L2 (UniProt Q9Y383)	1.09 ± 0.11	1.4 ± 0.08	1.58 ± 0.098	1.54 ± 0.18	1.56 ± 0.12	1.66 ± 0.12	1.74 ± 0.15	1.7 ± 0.16
NAT10 (UniProt Q9H0A0)	1.07 ± 0.065	1.04 ± 0.061	1.02 ± 0.063	1.07 ± 0.065	1.2 ± 0.079	1.31 ± 0.085	1.37 ± 0.077	1.59 ± 0.11
UniProt Q92804|Q92804-2	0.976 ± 0.03	1.048 ± 0.0095	1.18 ± 0.09	1.35 ± 0.14	1.56 ± 0.22	1.73 ± 0.28	2.08 ± 0.35	2.59 ± 0.54
PUS7 (UniProt Q96PZ0)	0.992 ± 0.013	0.992 ± 0.016	0.944 ± 0.046	0.944 ± 0.029	0.907 ± 0.053	0.917 ± 0.022	0.889 ± 0.038	0.892 ± 0.059
UniProt Q9NVX0|Q9NVX0-2|Q9NVX0-3	0.873 ± 0.21	0.823 ± 0.036	1.02 ± 0.079	1.05 ± 0.083	1.01 ± 0.12	0.996 ± 0.14	0.963 ± 0.022	1.02 ± 0.17
MTMR6 (UniProt Q9Y217)	1.068 ± 0.0063	1.02 ± 0.027	0.967 ± 0.016	0.969 ± 0.01	0.93 ± 0.031	0.907 ± 0.0098	0.947 ± 0.034	0.913 ± 0.042
UniProt Q969P0|Q969P0-3	1.02 ± 0.066	1 ± 0.048	0.961 ± 0.07	0.956 ± 0.058	0.932 ± 0.069	0.932 ± 0.049	0.953 ± 0.053	0.919 ± 0.077
